The results in this text go back to PubChem BioAssay (NCI).

Common to all, as to assay: NCI-60 one-dose screen, 48 h (100 = growth as untreated, 0 = no growth, -100 = all killed)
Holding throughout (conditions): 10 µM unless noted

The subject of experiment [1] is SK-MEL-2 melanoma.
The test system of experiment [2] is EKVX NSCLC.
Experiment [3] has as its system SN12C renal.
Experiment [4] has as its system UO-31 renal.
In experiment [5] the test system is TK-10 renal.
The subject of experiment [6] is ACHN renal.
Experiment [7] deals with CAKI-1 renal.
In experiment [8] the test system is A498 renal.
The subject of experiment [9] is CCRF-CEM leukemia.
Experiment [10] has as its system MOLT-4 leukemia.
In experiment [11] the test system is RPMI-8226 leukemia.
In experiment [12] the test system is OVCAR-8 ovarian.
The test system of experiment [13] is OVCAR-5 ovarian.
The test system of experiment [14] is OVCAR-4 ovarian.
For experiment [15], the system named is SK-OV-3 ovarian.
The test system of experiment [16] is IGROV1 ovarian.
Experiment [17] relates to OVCAR-3 ovarian.
Experiment [18] relates to HS 578T breast.
In experiment [19] the test system is NCI/ADR-RES ovarian.

Molecules are shown by their SMILES. This is part of a sample that, as a whole, favours compounds with a hit. Of some 83,000 tested, about 20% had one in any assay.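 Single-concentration screen, 48 h exposure, 96-well plates. Endpoint: percent growth. Below 10 = active.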 A number with no mark means an inactive call. Calls of active or inactive are those of the source.

`CCCCCCCCCCCCCCCCCCOc1ccccc1CC(=O)OCC[N+](CC)(CC)CC`: the growth was -10.1% (active) in experiment [1]; 43.4% in experiment [2]; 15.2% in [3]; 89.5% in experiment [4]; 38.5% in [5]; 64.4% in [6]. The growth was 35.6% in [7]; 65.9% in experiment [8]; 15.7% in experiment [9]; 12.8% in [10]; -3.45% (active) in [11]; 17.7% in experiment [12]. For the same compound, the growth in experiment [13] was 41%; in experiment [14], 19.1%; in experiment [15] it was 66.2%; in experiment [16], -26.9% (active); in experiment [17] it was 31.4%; in [18], 38.2%. In addition, the growth in [19] is 95.9%.

Regarding `Cn1cc(C(=O)c2nc(-c3cn(C)c4ccc(F)cc34)no2)c2cc(F)ccc21`, the growth in experiment [1] is 102%; in experiment [2] it was 107%; in experiment [3], 91.9%; in experiment [4] it was 63%; in experiment [5], 108%; in [6], 94.1%. The growth in experiment [7] is 88.9%; in experiment [8], 113%; in [9], 92%; in experiment [10], 99.6%; in experiment [11] it was 91.1%; in [12], 95.5%. Moreover, the growth was 85.9% in experiment [13]; 81% in [15]; 77.8% in [16]; 98.4% in [17]; 87% in experiment [18]; 102% in [19].

Turning to `NS(=O)(=O)c1ccc(-n2nc(C(=O)N/N=C\c3ccc(F)cc3)cc2-c2ccc(Br)cc2)cc1`, the growth in [1] is 80%; in experiment [2], 72.7%; in [3], 92.7%; in experiment [4], 75%; in [5], 121%; in experiment [6], 88.2%. For the same compound, the growth is 41.8% in experiment [7]; 31.9% in experiment [8]; 74.8% in [9]; 80.4% in experiment [10]; 94.9% in [11]; 94.5% in experiment [12]. Also, the growth was 94.9% in experiment [13]; 87.2% in [14]; 73.6% in experiment [16]; 82.3% in experiment [17]; 72.1% in experiment [18]; 67.8% in [19].

With `COc1ccc(OC)c(/C=C/C(=O)N/N=C/c2ccccc2)c1`, the growth was -1.33% (active) in experiment [1]; 64% in [2]; 52.1% in experiment [3]; 56.6% in experiment [4]; 56.7% in experiment [5]; 62.8% in experiment [6]. The growth in experiment [7] is 47.5%; in experiment [8], 38.7%; in experiment [9], 55.2%; in experiment [10], 36.5%; in experiment [11], 54.4%; in experiment [12] it was 54.8%. The growth was 85% in experiment [13]; 78.2% in [14]; 60% in experiment [15]; 38.5% in [16]; 6.02% (active) in experiment [17]; 66.5% in experiment [18]. Moreover, the growth in experiment [19] was 8.51% (active).

`O=S(=O)(NCCCNc1cc(-c2c(-c3cccc(O)c3)nc3sccn23)ccn1)c1cccc2ccccc12`: the growth in experiment [1] is 59.8%; in experiment [2], 50%; in experiment [3], 21.1%; in [4] it was 27.6%; in [5], 82.7%; in experiment [6], 38.9%. The growth in experiment [7] was 36.1%; in experiment [8], 59%; in [9], 21.2%; in experiment [10] it was 26.4%; in [11], 8.85% (active); in [12] it was 19%. For the same compound, the growth in [13] was 102%; in [15] it was 58.2%; in [16] it was 30.6%; in [17] it was 40.1%; in experiment [18], 22.7%; in experiment [19], 77%.

Turning to `O=c1ccc(N=Nc2ccccc2)ccc1Cl`, the growth in [1] is 77.6%; in [2] it was 65.9%; in [3], 60%; in experiment [4], 77%; in [5], 111%; in experiment [6], 75.9%. The growth in experiment [7] was 76.1%; in experiment [8] it was 191%; in [9], 31.3%; in [10], -1.36% (active); in [11], 25.1%; in [12] it was 38.9%. For the same compound, the growth is 120% in experiment [13]; 84.6% in experiment [14]; 80.7% in experiment [16]; 23.7% in experiment [17]; 92.4% in [18]; -4.66% (active) in experiment [19].

In the case of `O=C(/C=C/c1sc(Cl)nc1Cl)c1ccccc1`, the growth in experiment [1] was 104%; in [2] it was 101%; in [3] it was 44.8%; in experiment [4], 90.7%; in experiment [5] it was 111%; in experiment [6], 46.9%. Also, the growth was 93.1% in experiment [7]; 100% in experiment [8]; 34.9% in experiment [9]; 32.3% in [10]; 14% in experiment [11]; 93.5% in experiment [12]. Further, the growth in [13] is 99.5%; in experiment [15], 103%; in experiment [16] it was 91.9%; in experiment [17], 46%; in experiment [18], 103%; in experiment [19] it was 101%.

As to `CCOC(=O)Cn1c(C)c(/C=N/NC(=O)c2cc3c(ccc4ccccc43)o2)c2ccccc21`, the growth in experiment [1] is 44.1%; in [2], 41.1%; in [3], 34.4%; in experiment [4], 40.2%; in [5] it was 58.8%; in experiment [6], 28.4%. Also, the growth in [7] was 47.1%; in experiment [8] it was -6.48% (active); in experiment [9], 11.3%; in [10] it was 18.7%; in experiment [11], 10.6%; in [12], 15.5%. For the same compound, the growth in [13] was 40%; in [14], 51%; in experiment [16], 26.3%; in experiment [17] it was 0.688% (active); in experiment [18] it was 34.7%.
